Screens: PubChem BioAssay, National Center for Advancing Translational Sciences (NCATS)
Rows were chosen to be rich in hits. Some 11% of all compounds tested hit in one or more screens of this group.
AmpC detergent: qHTS Inhibitors of AmpC Beta-Lactamase (assay with detergent); P00811; Potency, µM (series often up to 114 µM), for inactives: top-dose activity change, negative = inhibition, hits mostly inhibitors; AID 485294, 2010; 370,000 tested, 0.041% active; AmpC hydrolysis of nitrocefin, absorbance 480 nm, 0.01% Triton;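 also: 0% = no-compound wells and -100% = no-enzyme wells; nearly all actives have a fitted effect of over 25% in size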
Target sequence (P00811 whole entry, looked up): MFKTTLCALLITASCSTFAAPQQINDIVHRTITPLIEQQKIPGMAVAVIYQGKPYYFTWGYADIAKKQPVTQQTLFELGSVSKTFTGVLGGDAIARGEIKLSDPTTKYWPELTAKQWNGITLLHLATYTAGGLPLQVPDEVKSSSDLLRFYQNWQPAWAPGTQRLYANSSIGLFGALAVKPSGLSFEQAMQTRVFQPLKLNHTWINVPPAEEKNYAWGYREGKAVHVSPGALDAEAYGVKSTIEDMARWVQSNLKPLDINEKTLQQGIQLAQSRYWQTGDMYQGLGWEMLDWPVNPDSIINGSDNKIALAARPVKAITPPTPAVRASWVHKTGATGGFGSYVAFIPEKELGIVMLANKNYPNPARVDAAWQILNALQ
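AmpC (5.3 nM in the dispensed reagent) in 20 mM phosphate pH 7.0 with 0.01% (detergent screen) or 0.0001% Triton X-100 was preincubated with compounds for 15 min at room temperature. Nitrocefin was then added from an 800 uM solution, and hydrolysis was followed at 480 nm.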
AMA1-RON2 inh: qHTS for Inhibitors of AMA1-RON; Towards Development of Antimalarial Drug Lead: Primary Screen; Plasmodium falciparum AMA1 (3D7) - RON2 peptide interaction; AlphaScreen AMA1-biotinylated RON2 peptide binding; Potency, µM (top dose mostly 58.2 µM), without a hit: at the top dose activity change, negative = inhibition, most hits filed as inhibitors; 360,000 tested, 0.2% active; AID 720542, 2013;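 also: 0% = vehicle wells and -100% = peptide control; nearly all actives have a fitted effect of over 45% in size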
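AMA1 (3D7) with his tag at 25 nM final met compounds first, then biotinylated RON2 peptide at 25 nM; detection used donor plus acceptor beads, 10 µg/mL apiece, read by AlphaScreen after 30 min at room temperature.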
Pf growth 96h: Primary qHTS for delayed death inhibitors of the malarial parasite plastid, 96 hour incubation; Potency, µM (series often up to 28.7 µM), for the others: at the highest dose activity change, negative = inhibition, most hits filed as inhibitors; P. falciparum luciferase reporter growth, 96 h; 320,000 tested, 6.9% active
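Luminescence readout: decreased luciferase signal marks inhibited growth of reporter-expressing P. falciparum in infected red cells (2% hematocrit, 0.05% parasitemia final), exposed to compound two generations (96 h, 37 C, 5% CO2).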
Pf growth 48h: Primary qHTS for delayed death inhibitors of the malarial parasite plastid, 48 hour incubation; P. falciparum luciferase growth in erythrocytes, 48 h; Potency, µM (doses to about 28.7 µM), inactives show at the top dose activity change, negative = inhibition, actives largely listed as inhibitors; 310,000 tested, 5.9% active
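Luciferase-expressing P. falciparum in infected erythrocytes (2% hematocrit, 0.1% parasitemia final) in RPMI 1640/0.5% Albumax were exposed to compound for 48 hours at 37 C, 5% CO2; growth read as luminescence.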
AmpC no deterg: qHTS Inhibitors of AmpC Beta-Lactamase (assay without detergent); AID 485341, 2010; P00811; AmpC nitrocefin hydrolysis, absorbance 480 nm, 0.0001% Triton; 330,000 tested, 0.52% active; Potency, µM (top dose mostly 57.1 µM), for inactives: at the highest dose activity change, negative = inhibition, actives largely listed as inhibitors;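 also: plate controls were no compound for no effect and no enzyme for full effect; nearly all actives have a fitted effect of over 20% in size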
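AmpC (5.3 nM in the dispensed reagent) in 20 mM phosphate pH 7.0 with 0.01% (detergent screen) or 0.0001% Triton X-100 was preincubated with compounds for 15 min at room temperature. Nitrocefin was then added from an 800 uM solution, and hydrolysis was followed at 480 nm.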
HCV inh: qHTS Assay for Inhibitors of Hepatitis C Virus (HCV) | Huh7.5.1 HCVcc-Cre infection, luciferase reporter, 44 h | Potency, µM (series often up to 41.8 µM), without a hit: at the top dose activity change, negative = inhibition, actives largely listed as inhibitors | 340,000 tested, 3.4% active
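Cells seeded at 1,000/well and cultured 4 h, then compounds added followed by HCVcc-Cre virus (~0.5 moi). After 44 h further culture, luciferase substrate was added, plates held 15 min at room temperature, and luminescence read for 15 sec.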
Numbers without * were called inactive; ? = inconclusive; / = no result shown; [ ] = remark or other dose. Calls follow the shape of the dose curve; as a rule, active = well fitted curve in the direction sought with a large enough effect; inconclusive = small, poorly fitted or top-dose-only effect, or another doubt; inactive = no such curve, though single readings can be large; an effect the other way counts as inactive or inconclusive. Unless noted, % is scaled to controls: 0 for no effect and ±100 for the full control effect; potency is read from the fitted curve at half-maximal effect.

SMILES	AmpC detergent	AMA1-RON2 inh	Pf growth 96h	Pf growth 48h	AmpC no deterg	HCV inh
Cc1cccc(-n2ncc3c(NNC(=O)c4ccccc4Cl)ncnc32)c1	-1%	/	/	/	/	/
CC(=O)Oc1ccccc1C(=O)Oc1ccc(/C=N/n2cnnc2)cc1	?	-6%	8.3µM*	12%	-14%	14%
COc1ccc(N/N=C(\C=N\O)C(=O)c2ccc(OC)cc2)cc1	4%	-16%	12%	/	-16%	-16%
CNC(=S)Nc1ccc(Cc2ccncc2)cc1	-6%	2%	16%	0%	-20%	0%
O=C(CSc1cn(CC(=O)N2CCOCC2)c2ccccc12)Nc1ccccc1F	3%	/	/	/	/	/
CCc1nc2cccnc2n1-c1ccc(CC(=O)Nc2ccccc2Cl)cc1	1%	/	/	/	/	/
Cc1ccc2cc(C#N)c(N3CCN(C(=O)c4ccccc4)CC3)nc2c1	4%	-3%	?	?	47%	?
CCCCOc1ccc(-c2cc(C(=O)NNC(=S)NCC)c3ccccc3n2)cc1	-2%	18%	/	?	-41%	11µM*
COCCNC(=O)CN(C(=O)CCC(=O)Nc1ccccn1)c1ccc(C)c(C)c1	-8%	21%	9.3µM*	-18%	54%	23%
COc1ccccc1OCCNC(=O)c1cc(C2CC2)nc2c1cnn2C(C)C	0%	11%	10µM*	?	29%	1.3µM*
CCN1C(=O)CC(Sc2ccccc2N)C1=O (centres undefined)	4%	24%	1.5µM*	5%	-9%	12%
COC(=O)c1cc(S(=O)(=O)NCCc2ccccc2)c[nH]1	-19%	-4%	28%	-3%	0%	-14%
CCOC(=O)c1cccc(NC(=O)C2CCN(S(=O)(=O)c3ccc4c(c3)oc(=O)n4C)CC2)c1	11%	/	/	/	/	/
CS(=O)(=O)c1nc([N+](=O)[O-])nn1CCCc1ccccc1	/	6%	/	/	/	?
COc1ccc(CN(CC(=O)NCc2ccc(F)cc2)C(=O)CCC(=O)Nc2nccs2)cc1	2%	5%	4.7µM*	11%	-21%	14%
COc1ccc(NC(=O)C2CCN(S(C)(=O)=O)CC2)cc1OC	-16%	2%	15%	-1%	-27%	13%
CC(C)c1ccc(N2C(=O)N(Cc3ccccc3Cl)c3ccccc3S2(=O)=O)cc1	7%	/	/	/	/	/
CCCCC(=O)Nc1nc2c(OC)ccc(OC)c2s1	-13%	30%	?	/	-32%	?
CCCCn1nc2cc(C(=O)NCc3ccccc3OC)ccc2c1OCC	-5%	3%	?	?	?	3.5µM*
CC(NC(=O)COC(=O)c1cn(-c2ccccc2)nc1-c1cccs1)c1ccccc1 (centres undefined)	?	-7%	3.3µM*	/	?	2%
CCOC(=O)N1CCN(c2c(NCc3cccs3)c(=O)c2=O)CC1	-2%	0%	12µM*	/	-9%	?
CCc1ccc(NS(=O)(=O)c2c(-c3ccccc3)csc2C(=O)OC)cc1	7%	/	/	/	/	/
O=[N+]([O-])c1cccc2c(N3CCCC3)ccnc12	1%	2%	86%	?	-20%	3.5µM*
CCOC(=O)c1c(C)[nH]c(C)c1S(=O)(=O)N(C)CC(=O)Nc1ccc(C)cc1Br	1%	/	/	/	/	/
CCCCn1c(=O)nc2n(-c3ccc(F)cc3)c3ccccc3cc-2c1=O	14%	/	/	/	/	/
SMILES	AmpC detergent	AMA1-RON2 inh	Pf growth 96h	Pf growth 48h	AmpC no deterg	HCV inh
O=C(CCC(=O)N1Cc2ccccc2Oc2ncccc21)NCc1cccc(Cl)c1	23%	/	/	/	/	/
CCN(CC)S(=O)(=O)c1ccc(C(=O)Nc2nc3c(Cl)cc(Cl)cc3s2)cc1	15%	/	/	/	/	/
CN1CCN(c2ncc3c(n2)CCN(Cc2ccc(Br)s2)C3)CC1	11%	/	/	/	/	/
Cc1ccccc1-n1c(=O)/c(=C\c2ccco2)s/c1=C(/C#N)C(=O)Nc1ccccc1	-6%	-8%	10%	1.5µM*	-33%	-16%
Cc1ccc(C(=O)NCCc2nnc3ccc(SCC(=O)Nc4ccccc4C)nn23)cc1	-13%	-2%	10µM*	?	16%	0%
CCOc1ccccc1NC(=O)c1c2c(nc3ccccc13)C(=O)N(C1CCCCC1)C2	21%	/	/	/	/	/
COc1ccc(-n2c(=S)[nH]c3cc(C(=O)N4CCN(c5ccccc5)CC4)ccc3c2=O)cc1	-10%	12%	2.1µM*	-9%	-1%	?
O=c1cc(N2CCCCC2)c(-c2ccccc2)nn1Cc1ccccc1Cl	-2%	13%	2.6µM*	3.3µM*	16%	?
COc1ccccc1C(=O)NNC(=O)c1ccccc1Br	-24%	37%	10µM*	10%	-12%	15%
Cc1cc(C(=O)COC(=O)Cc2n[nH]c(=O)c3ccccc23)c(C)n1-c1ccc2c(c1)OCO2	?	-2%	?	6.6µM*	-11%	-9%
COc1ccc(N2CCN(C(=O)COc3ccccc3C#N)CC2)cc1	-3%	/	/	/	/	/
CCOc1ccc(NC(=O)CN(C)C(=O)c2cc(C)nc3ccccc23)cc1OCC	-9%	7%	?	15µM*	-21%	?
CC(=O)Nc1ccc(-c2nnc(SCC(=O)c3ccc([N+](=O)[O-])cc3)o2)cc1	1%	/	/	/	/	/
CCCCCCC(=O)Nc1nc(C)c(-c2csc(Nc3cc(Cl)ccc3C)n2)s1	1%	10%	?	?	-50%	-7%[8.37 µM]
CC(=O)N1CCc2cc(S(=O)(=O)Nc3ccc(C)cc3)ccc21	4%	13%	-26%	13%	-6%	-11%
O=c1cc(N2CCCCC2)c(-c2ccccc2)nn1Cc1ccc(Cl)cc1Cl	?	-20%	?	2.1µM*	-1%	-19%
Cc1cc(C(=O)N/N=C/c2cc(Br)cc(Br)c2OC(=O)c2cccc(F)c2)n[nH]1	?	30%	?	12µM*	-8%	?
CN1CCN(c2ccc(C(N)=O)cc2[N+](=O)[O-])CC1	?	-9%	0%	?	-7%	0%
